Consider 40 compounds from PubChem BioAssay (Tox21).

Values joined by “and” are separate entries in the source; they are usually repeats but may differ in a detail not shown here. Equal entries are not always repeated. Inconclusive results are not listed. A call without a number means that no potency is given here. Some compounds were tested as several samples or in several runs, with calls that do not always agree. Active and inactive are the calls of the source. The call rests on the fitted dose curve; in most records, active means well fitted cell-killing curve with a large enough effect in the repeat runs; inconclusive means weak or mixed curves, or effect the other way; inactive means no such curve, though single readings can be large or run the other way.
Potency means the concentration at half of the fitted maximal effect.

The nature of the assay: qHTS assay for identifying genotoxic compounds that show differential cytotoxicity against isogenic chicken DT40 cell lines with known DNA damage response pathways - wild type cell line (AID 743012). Further: nearly all actives have a fitted effect of over 60% in size. Particulars: DT40 wild type chicken cells viability, CellTiter-Glo, 40 h; series mostly up to 68.4 µM; activity change, negative = cytotoxicity: at the top concentration. The text has this: U.S. Tox21 Program National Center for Advancing Translational Sciences [NCATS] NIH Chemical Genomics Center [NCGC] U.S. Environmental Protection Agency [EPA] National Institutes of Environmental Health Sciences [NIEHS] National Toxicology Program [NTP] U.S. Food and Drug Administration [FDA] Tox21 Assay Overview: DNA repair pathways play a critical role in cellular homeostasis by repairing DNA damage induced by endogenous processes and xenobiotics. Isogenic chicken DT40 cell lines deficient in different DNA repair pathways can be used to identify genotoxic compounds and aid in characterizing the nature of the DNA damage induced. Two DNA repair-deficient cell lines with disrupted genes, Rad54/Ku70 or Rev3, were used to screen the Tox21 10K compound library. Possible genotoxicity was based on the presence of a significant increase in cytotoxicity in one or more of the DNA repair-deficient cell lines compared to that observed in the parental DNA repair-proficient cell line. CellTiter Glo viability assay (Promega, Madison, WI) was used to measure cell viability in these cells after compound treatment. This assay includes the data from the wild type cell line.
Tox21 Assay Protocol Summary: 300 DT40 wild type cells in 5 uL/well were dispensed into white, solid-bottom 1536-well plates using a Multidrop Combi (ThermoFisher Scientific, Waltham, MA) dispenser. After the assay plates were incubated at 37 C/5% CO2 for approximately 0.5 hour, 23 nL of compounds dissolved in DMSO, positive controls or DMSO only was transferred into the assay plate by a pintool work station (Kalypsys, San Diego, CA). The assay plates were incubated at 37 C/5% CO2 for 40 hours. After 5 uL per well of CellTiter-Glo reagent was added into each well of the assay plates, the plates were incubated for 30 min at room temperature and the luminescence intensity of the plates was measured using a ViewLux (PerkinElmer, Shelton, CT) plate reader.
In the case of `CC(C)(Oc1ccc(C2CC2(Cl)Cl)cc1)C(=O)O` (stereo not given), the Potency result is “inactive”.

With `CNC[C@H](O)c1cccc(O)c1`, the Potency entry was “inactive”.

As for `NC(=O)c1cnccn1`, the Potency result was “inactive”.

Regarding `C/C=C/c1ccc(OC)cc1`, the Potency entry was “inactive”.

Turning to `Oc1ccc(/C=C/c2cc(O)cc(O)c2)cc1`, the Potency was 7.17 µM (active) and 30.6 µM (active).

Consider `Cc1ccc(C)c(OCCCC(C)(C)C(=O)O)c1`, for which the Potency entry is “inactive”.

With `CCCCC(CC)COC(=O)/C=C/c1ccc(OC)cc1` (stereo not given), the Potency result is “inactive”.

As for `NC(=O)NC1NC(=O)NC1=O` (stereo not given), the Potency entry was “inactive”.

Turning to `CCCC(O)C(CC)CO` (stereo not given), the Potency entry is “inactive”.

Take `Nc1ccc(S(=O)(=O)Nc2nccs2)cc1`: the Potency entry is “inactive”.

Regarding `Nc1ccc(O)c(C(=O)O)c1`, the Potency result is “inactive”.

For `O=S(=O)(O)c1ccc2cc(O)ccc2c1`, the Potency entry was “inactive”.

Consider `CCCCC1C(=O)N(c2ccccc2)N(c2ccccc2)C1=O`, for which the Potency result was “inactive”.

Consider `OC(Cn1cncn1)(Cn1cncn1)c1ccc(F)cc1F`, for which the Potency result was “inactive”.

`O=c1cc[nH]c(=S)[nH]1`: the Potency entry is “inactive”.

Turning to `O=C(O)c1cccc([N+](=O)[O-])c1`, the Potency entry was “inactive”.

Regarding `Cc1cc(=O)n(-c2ccccc2)n1C`, the Potency entry is “inactive”.

Turning to `CCCN(CCC)S(=O)(=O)c1ccc(C(=O)O)cc1`, the “activity change, negative = cytotoxicity” value is 2.59% (inactive).

As to `Cc1cc(=O)[nH]c(=S)[nH]1`, the Potency entry was “inactive”.

As to `O=C(C1CCCCC1)N1CC(=O)N2CCc3ccccc3C2C1` (stereo not given), the Potency entry is “inactive”.

As for `CC(=O)OCC(COC(C)=O)OC(C)=O`, the Potency entry is “inactive”.

Consider `N=C(N)c1ccc(OCCCCCOc2ccc(C(=N)N)cc2)cc1`, for which the Potency was 1.88 µM (active) and 5.42 µM (active) and 1.31 µM (active).

For the compound `Nc1ccc(S(=O)(=O)c2ccc(N)cc2)cc1`, the Potency result is “inactive”.

Take `O=C(O)CCC(=O)O`: the Potency entry is “inactive”.

For the compound `NC(N)=NC(=O)c1nc(Cl)c(N)nc1N`, the Potency entry was “inactive”.

As to `NC(=O)c1ccccc1O`, the Potency result is “inactive”.

As for `Cc1ccc(S(=O)(=O)NC(=O)NN2CCCCCC2)cc1`, the Potency result is “inactive”.

`CC(O)CN(CCN(CC(C)O)CC(C)O)CC(C)O` (stereo not given): the Potency entry was “inactive”.

As to `O=C(O)c1cccnc1`, the Potency result is “inactive”.

Turning to `OCCc1ccccc1`, the Potency entry was “inactive”.

`c1ccc2[nH]ccc2c1`: the Potency result is “inactive”.

For the compound `CC(C)[C@@H]1CC[C@@H](C)C[C@H]1O`, the Potency result was “inactive”.

Take `O=C(O)c1[nH]n(-c2ccc(S(=O)(=O)O)cc2)c(=O)c1N=Nc1ccc(S(=O)(=O)O)cc1`: the Potency entry was “inactive”.

As for `CC(O)CO` (stereo not given), the Potency entry is “inactive”.

`CC(O)C(=O)O` (stereo not given): the Potency entry was “inactive”.

For the compound `CC1(C)[C@@H]2CC[C@@]1(C)C(=O)C2`, the Potency result was “inactive”.

With `Cn1cc[nH]c1=S`, the Potency entry is “inactive”.

`CCCC(CCC)C(=O)O`: the Potency entry was “inactive”.

As to `NC(N)=O`, the Potency entry was “inactive and 24.3 µM (active)”.

Turning to `CCCCCCCCCCCCCCCC(=O)O`, the Potency was 11.9 µM (active) and inactive.
